Source: PubChem (National Center for Advancing Translational Sciences (NCATS))
Sampled rows, rich in hits. Any-hit rate of the full collection: about 4.3%.
GLP-1R inv ag: GLP-1 receptor (human) inverse agonism; P43220; HEK293 GLP-1R CRE-luciferase, luminescence, 24 h; GLP-1R form is constitutively active; Potency, µM (titrated, usually from 38.3 µM), for inactives: at the top dose activity change, negative = inhibition, usual class: inhibitors; 1.6% of 410,000 active; further: potency means the concentration at half of the fitted maximal effect; on the % scale 0 is the no-effect control and ±100 the full control effect; nearly all actives have a fitted effect of over 55% in size
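Constitutively active GLP-1R drives a cAMP-responsive luciferase in stably transfected HEK293 cells; test compounds are added after overnight (12 h) attachment and left 24 hr, and signal loss in luminescence marks inhibition.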
DRD3 agonist: D3 dopamine receptor (human) agonism | 0.58% of 410,000 active | max activation, % | D3R DiscoveRx beta-arrestin cells, luminescence, 90 min; in the data active means max activation above about 30%; further: 0% is about no effect
Target sequence (P35462 whole entry, looked up): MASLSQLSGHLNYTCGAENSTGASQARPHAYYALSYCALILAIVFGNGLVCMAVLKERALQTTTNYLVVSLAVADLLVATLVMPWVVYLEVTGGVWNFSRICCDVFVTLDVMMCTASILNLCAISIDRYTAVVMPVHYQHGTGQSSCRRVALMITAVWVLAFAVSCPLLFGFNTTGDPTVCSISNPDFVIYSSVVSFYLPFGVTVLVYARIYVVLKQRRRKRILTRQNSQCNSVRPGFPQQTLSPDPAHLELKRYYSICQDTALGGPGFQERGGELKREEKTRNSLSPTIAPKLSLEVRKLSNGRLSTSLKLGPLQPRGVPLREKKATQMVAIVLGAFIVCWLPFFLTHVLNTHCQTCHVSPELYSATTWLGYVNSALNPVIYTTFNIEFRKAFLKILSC
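Cells at 1500/well, incubated overnight, then treated with pinned compounds (dopamine as control) for 90 min at 37 degrees C. DiscoveRx reagent added for 30 - 60 minutes at room temperature; luminescence read.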
D3 antag: antagonists of human D3 dopamine receptor; P35462; max response, negative = inhibition, %; D3R cells, DiscoveRx beta-arrestin luminescence, antagonist mode; hits give low values; AID 652054; 2.5% of 360,000 active; in the data active means max response below about -50%; inconclusive means no clear call, values can overlap the other calls; further: on the % scale 0 is the no-effect control and ±100 the full control effect
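Cells plated overnight at 1500 cells/well, then exposed to library compounds with dopamine controls for 90 minutes at 37 degrees C. DiscoveRx reagent added for 30–60 minutes at room temperature; luminescence read, quantitative HTS format.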
GLP1R ag: activates the human GLP-1 receptor; Potency, µM (highest dose often 45.6 µM), inactives show at the highest dose activation, usual class: activators; HEK293 GLP-1R CRE-luciferase, luminescence, 4-6 h; cells express a hypersensitive GLP-1R form; 0.007% of 380,000 active; P43220; further: potency means the concentration at half of the fitted maximal effect; % of control where 0% means no effect
Starred values were filed as active, the others as inactive; ? = inconclusive; · = no result given. Unless noted, the call rests on the fitted dose curve; in most records, active means well fitted curve in the direction sought with a large enough effect; inconclusive means small, poorly fitted or top-dose-only effect, or another doubt; inactive means no such curve, though single readings can be large; an effect the other way counts as inactive or inconclusive.

SMILES | GLP-1R inv ag | DRD3 agonist | D3 antag | GLP1R ag
COc1ccc(NC(=O)CN(C)CC(=O)N2CCCCCC2)cc1 | 6% | 1 | -65* | 0%
CO[C@@H]1[C@@H]([C@H](C)[C@@H]2O[C@@]3(CC[C@@](C)([C@H]4CC[C@@](C)([C@H]5O[C@H]([C@H]6O[C@](C)(O)[C@H](C)C[C@@H]6C)C[C@H]5O[C@H]5C[C@@H](OC)[C@H](OC)[C@@H](C)O5)O4)O3)C[C@@H](O)[C@@H]2C)O[C@@](O)(CC(=O)O)[C@H](C)[C@H]1OC | · | · | · | -4%
N#Cc1c(-c2ccccc2)c(-c2ccccc2)nn(CC(=O)NNC(=O)Nc2ccc(Cl)cc2)c1=O | 10µM* | -14 | -23 | 5%
CCCc1ccccc1OCCNS(=O)(=O)c1cc2c(cc1C)OCC(=O)N2 | ? | 42* | 4 | 7%
Cc1ccc(CNC(=O)c2cnn(-c3cccc(C)c3)c2C2CCN(C(=O)OC(C)(C)C)CC2)cc1 | ? | 0 | · | ·
COc1cc(/C=N/NC(=O)c2cc(-c3ccccc3)nc3ccccc23)ccc1O | 2% | -9 | 23 | -6%
CC(=O)c1ccc(OC(C)C)c(CSc2nc(O)cc(=O)[nH]2)c1 | 19% | -32 | -103* | -14%
Cn1c(=O)c2c(nc(CN3CCN(Cc4ccccc4)CC3)n2Cc2cccc(Cl)c2)n(C)c1=O | ? | -10 | -51* | -5%
Cc1ccc(S(=O)(=O)N[C@H](CNCc2ccccc2)C(C)C)cc1 | 0% | -17 | -91* | ·
c1ccc(COc2ncnc3c2ncn3CCCNCC(c2ccccc2)c2ccccc2)cc1 | ? | -13 | -86* | -8%
O=C(c1cccs1)N1N=C(c2ccccc2)CC1c1ccccc1O (configuration not stated) | 8.9µM* | 4 | 1 | 19%
CCOc1ccc2oc(C(=O)NC3CCN(Cc4ccccc4)CC3)c(C)c2c1 | ? | -36 | -24 | 9%
Cc1nn(-c2c(Cl)cc(Cl)cc2Cl)c(=O)c2ccccc12 | 8.9µM* | -22 | ? | -2%
COc1ccc(C=C(C(C)=O)C(C)=O)cc1OC | 8% | 2 | -50* | 4%
COc1ccccc1N1CCN(C(=O)CCC(=O)N2CCN(c3ccc(F)cc3)CC2)CC1 | -5% | 8 | 11 | -7%
Cn1ncc2c(Nc3cc(C(F)(F)F)ccc3Cl)ncnc21 | 1% | -3 | · | ·
CCN1CCN(Cc2ccccc2NC(=O)Nc2ccc(C)cc2)CC1 | 4% | -17 | -30 | 1%
CCOC(=O)C1(C)/C(=N/Nc2ccc(Cl)cc2)C(=O)C(=O)N1c1ccccc1 (configuration not stated) | -9% | -5 | ? | 3%
COC1=C(C)C(=O)C2=C(C1=O)C1C3CC4=C(C(=O)C(OC)=C(C)C4=O)C(CNC(=O)C(C)=O)N3C(C#N)C(C2)N1C (configuration not stated) | -77% | -21 | -57* | -17%
O=C(N[C@@H](Cc1ccccc1)C(=O)N[C@@H](Cc1ccccc1)C(=O)O)OCc1ccccc1 | 13% | 19 | 0 | -1%
O=C(NCc1ccccn1)c1ccc(Cn2cc(Br)cn2)o1 | 0% | -1 | 21 | -1%
Clc1ccc(C2NCCc3sccc32)cc1 (configuration not stated) | ? | -13 | -24 | 7%
O=C(c1cc(Cl)nc2ccccc12)N1CCN(S(=O)(=O)c2cccc(C(F)(F)F)c2)CC1 | 11µM* | 6 | -5 | 8%
OCOCCCn1c(C2CCCN2c2nc(-c3ccc(F)cc3)cs2)nc2cc(Cl)c(N3CCCCC3)cc21 (configuration not stated) | 7.9µM* | -4 | 0 | -4%
COc1ccc(-c2cc(=O)c3c(OC)c(OC)c(OC)c(OC)c3o2)cc1OC | 23% | 40* | 41 | ?
SMILES | GLP-1R inv ag | DRD3 agonist | D3 antag | GLP1R ag
CCOc1ccc(NC(=O)Cc2c(O)c3ccccc3[nH]c2=O)cc1 | 4% | -13 | -63* | -6%
O=C(COc1ccc(Cl)cc1Cl)N/N=C/CCc1ccccc1 | 0% | -2 | -55* | 10%
CC(=O)c1cccc(NC(=O)Nc2cccs2)c1 | ? | -11 | -51* | -21%
Cn1c(=O)c2c(-c3ccc(Br)cc3)n(CCc3ccccc3)cc2n(C)c1=O | ? | 1 | · | ·
CN1CCN(CC(=O)N2CCn3c4c(c5cc(C6CCCCC6)ccc53)CCCC42)CC1 (configuration not stated) | ? | 3 | -65* | -4%
CCCCC(=O)Nc1ccc(C(=O)NCCc2ccccc2)cc1 | 7% | -17 | -62* | 5%
Cc1cc(C)nc(SCC(=O)Nc2ccc(S(=O)(=O)Nc3ncccn3)cc2)n1 | 7% | 34* | 4 | 1%
Cc1ccc(NC(=O)Cn2cc(S(=O)(=O)NC(C)C)c(S(=O)(=O)NC(C)C)c2)cc1Cl | ? | 2 | · | ·
COc1ccc(C(=O)NCCN(C)C)c2nc3ccccc3cc12 | ? | 0 | 5 | -23%
CCCNc1ccc(S(=O)(=O)N(C(C)C)C(C)C)cn1 | ? | -11 | -75* | 3%
O=C(OCCN1CCOCC1)c1ccccc1Cl | 16% | -2 | -5 | 2%
COc1cc(NC(=O)C2CCC(CNc3c(N4CCC(C)CC4)c(=O)c3=O)CC2)cc(OC)c1 (configuration not stated) | -16% | -2 | 13 | 3%
Cn1c(N2CCN(C(c3ccccc3)c3ccccc3)CC2)nc2ccccc21 | ? | -5 | 16 | -10%
CCN1C(=O)c2ccccc2Sc2ccc(NC(=O)Nc3ccc(C(C)=O)cc3)cc21 | ? | 9 | · | ·
CC1(C)CC(=O)C=C(NCCN2CCN(C(=S)Nc3ccccc3)CC2)C1 | 6% | -1 | -8 | 2%
Nc1sc(-c2ccccc2)cc1C(=O)N1CCNCC1 | -17% | -21 | -54* | ·
Oc1cc2c(cc1CN1CCN(c3ncccn3)CC1)OCO2 | 6% | 42* | -15 | -4%
O=C(CCN1CCN(c2ccccc2F)CC1)Nc1ccc(F)cc1 | -9% | 26 | -73* | -2%
Cc1cc(C(=O)NCCCn2ccnc2)sc1-c1ccccc1 | -18% | -58 | -70* | 22%
Oc1ccccc1-c1nc(NCc2ccco2)c2ccccc2n1 | -19% | -1 | 13 | -9%
O=C(CCN1CCCCC1)Nc1ccc(Br)cc1 | -29% | -13 | -69* | -3%
